{
  "source": "the supplement of paper PMC4466140",
  "test_in_all_cases": "SPOT peptide array binding signal intensity (averaged, normalized) (arbitrary units (background-subtracted, floor 0; scale differs between SH3 domains)); higher = stronger binding of the SH3 domain to the peptide",
  "key": {"AgAbp1": {"target": "AgAbp1", "description": "(§1)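 GST-tagged SH3 domains from S. cerevisiae (Sc), A. gossypii (Ag), C. albicans (Ca) and S. pombe (Sp) were incubated at 10 ug/ml overnight at 4 C on cellulose SPOT membranes carrying 292 synthetic 15-mer peptides mined from the S. cerevisiae proteome (cysteines replaced by serines). Binding was detected with anti-GST antibody, HRP secondary and chemiluminescence, quantified with Genespotter, and reported as normalized spot intensities averaged over biological replicates.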"}, "AgBbc1": {"target": "AgBbc1", "description": "as §1"}, "AgBem1-D1": {"target": "AgBem1-D1", "description": "as §1"}, "AgBzz1-D1": {"target": "AgBzz1-D1", "description": "as §1"}, "AgBzz1-D2": {"target": "AgBzz1-D2", "description": "as §1"}, "AgCyk3": {"target": "AgCyk3", "description": "as §1"}, "AgFus1": {"target": "AgFus1", "description": "as §1"}, "AgHof1": {"target": "AgHof1", "description": "as §1"}, "AgHse1": {"target": "AgHse1", "description": "as §1"}, "AgLsb1": {"target": "AgLsb1", "description": "as §1"}, "AgLsb4": {"target": "AgLsb4", "description": "as §1"}, "AgMyo5": {"target": "AgMyo5", "description": "as §1"}, "AgNbp2": {"target": "AgNbp2", "description": "as §1"}, "AgRvs167": {"target": "AgRvs167", "description": "as §1"}, "AgSho1": {"target": "AgSho1", "description": "as §1"}, "AgSla1-D1-D2": {"target": "AgSla1-D1-D2", "description": "as §1"}, "AgSla1-D3": {"target": "AgSla1-D3", "description": "as §1"}, "CaAbp1-D1": {"target": "CaAbp1-D1", "description": "as §1"}, "CaAbp1-D2": {"target": "CaAbp1-D2", "description": "as §1"}, "CaBbc1": {"target": "CaBbc1", "description": "as §1"}, "CaBem1-D1": {"target": "CaBem1-D1", "description": "as §1"}, "CaBzz1-D1": {"target": "CaBzz1-D1", "description": "as §1"}, "CaBzz1-D2": {"target": "CaBzz1-D2", "description": "as §1"}, "CaCyk3": {"target": "CaCyk3", "description": "as §1"}, "CaFus1": {"target": "CaFus1", "description": "as §1"}, "CaHof1": {"target": "CaHof1", "description": "as §1"}, "CaHse1": {"target": "CaHse1", "description": "as §1"}, "CaLsb1": {"target": "CaLsb1", "description": "as §1"}, "CaLsb4": {"target": "CaLsb4", "description": "as §1"}, "CaMyo5": {"target": "CaMyo5", "description": "as §1"}, "CaNbp2": {"target": "CaNbp2", "description": "as §1"}, "CaRvs167": {"target": "CaRvs167", "description": "as §1"}, "CaRvs167-3": {"target": "CaRvs167-3", "description": "as §1"}, "CaSho1": {"target": "CaSho1", "description": "as §1"}, "CaSla1-D1-D2": {"target": "CaSla1-D1-D2", "description": "as §1"}, "CaSla1-D3": {"target": "CaSla1-D3", "description": "as §1"}, "ScAbp1": {"target": "ScAbp1", "description": "as §1"}},
  "data": [
    {"binder": "RLSRLLLSLPPESFT", "values": [
      {"measurement": "SPOT peptide array binding signal intensity", "setting": "AgAbp1", "result": 21.5},
      {"measurement": "SPOT peptide array binding signal intensity", "setting": "AgBbc1", "result": 5.5},
      {"measurement": "SPOT peptide array binding signal intensity", "setting": "AgBem1-D1", "result": 356},
      {"measurement": "SPOT peptide array binding signal intensity", "setting": "AgBzz1-D1", "result": 101},
      {"measurement": "SPOT peptide array binding signal intensity", "setting": "AgBzz1-D2", "result": 145},
      {"measurement": "SPOT peptide array binding signal intensity", "setting": "AgCyk3", "result": 2},
      {"measurement": "SPOT peptide array binding signal intensity", "setting": "AgFus1", "result": 878},
      {"measurement": "SPOT peptide array binding signal intensity", "setting": "AgHof1", "result": 96.5},
      {"measurement": "SPOT peptide array binding signal intensity", "setting": "AgHse1", "result": 1240},
      {"measurement": "SPOT peptide array binding signal intensity", "setting": "AgLsb1", "result": 17.8},
      {"measurement": "SPOT peptide array binding signal intensity", "setting": "AgLsb4", "result": 108},
      {"measurement": "SPOT peptide array binding signal intensity", "setting": "AgMyo5", "result": "≤ 0"},
      {"measurement": "SPOT peptide array binding signal intensity", "setting": "AgNbp2", "result": 47.5},
      {"measurement": "SPOT peptide array binding signal intensity", "setting": "AgRvs167", "result": 6.5},
      {"measurement": "SPOT peptide array binding signal intensity", "setting": "AgSho1", "result": 70},
      {"measurement": "SPOT peptide array binding signal intensity", "setting": "AgSla1-D1-D2", "result": 85},
      {"measurement": "SPOT peptide array binding signal intensity", "setting": "AgSla1-D3", "result": 5.5},
      {"measurement": "SPOT peptide array binding signal intensity", "setting": "CaAbp1-D1", "result": 152},
      {"measurement": "SPOT peptide array binding signal intensity", "setting": "CaAbp1-D2", "result": 48},
      {"measurement": "SPOT peptide array binding signal intensity", "setting": "CaBbc1", "result": 73.5},
      {"measurement": "SPOT peptide array binding signal intensity", "setting": "CaBem1-D1", "result": 1},
      {"measurement": "SPOT peptide array binding signal intensity", "setting": "CaBzz1-D1", "result": 46},
      {"measurement": "SPOT peptide array binding signal intensity", "setting": "CaBzz1-D2", "result": 138},
      {"measurement": "SPOT peptide array binding signal intensity", "setting": "CaCyk3", "result": 17},
      {"measurement": "SPOT peptide array binding signal intensity", "setting": "CaFus1", "result": 3850},
      {"measurement": "SPOT peptide array binding signal intensity", "setting": "CaHof1", "result": 0.5},
      {"measurement": "SPOT peptide array binding signal intensity", "setting": "CaHse1", "result": 33.5},
      {"measurement": "SPOT peptide array binding signal intensity", "setting": "CaLsb1", "result": 1.5},
      {"measurement": "SPOT peptide array binding signal intensity", "setting": "CaLsb4", "result": 37.5},
      {"measurement": "SPOT peptide array binding signal intensity", "setting": "CaMyo5", "result": 28},
      {"measurement": "SPOT peptide array binding signal intensity", "setting": "CaNbp2", "result": 287},
      {"measurement": "SPOT peptide array binding signal intensity", "setting": "CaRvs167", "result": 64.2},
      {"measurement": "SPOT peptide array binding signal intensity", "setting": "CaRvs167-3", "result": 1010},
      {"measurement": "SPOT peptide array binding signal intensity", "setting": "CaSho1", "result": 588},
      {"measurement": "SPOT peptide array binding signal intensity", "setting": "CaSla1-D1-D2", "result": "≤ 0"},
      {"measurement": "SPOT peptide array binding signal intensity", "setting": "CaSla1-D3", "result": 45.5},
      {"measurement": "SPOT peptide array binding signal intensity", "setting": "ScAbp1", "result": 49}
    ]}
  ]
}
